Reference: PubChem BioAssay (EPA / NIEHS)
Several values for one entry are separate records, joined by “and”; a condition that tells them apart may be missing. Identical values can stand only once. Where a structure was tested more than once in an assay, its records may differ in their call. Activity calls are given as the source filed them. The calls were made as follows: active = hit-call score of the fitted dose curve at least 0.9, where 1 is the maximum; inactive = score below 0.9.

Key:
[1] = read-out: Interleukin-8 (IL8), CXCL8 (gene 3576); experiment: BSK_KF3CT_IL8: BioMAP Diversity Plus: KF3CT Assay for Interleukin-8 (IL8) Biomarker Activity (AID 2284254); settings: primary human keratinocytes with fibroblasts
Summary of the method: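 ELISA detection of IL-8 from a human skin co-culture, keratinocytes with foreskin fibroblasts, at 24 h following chemical exposure, with gain of signal scored against DMSO controls.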

[2] = read-out: Macrophage Inflammatory Protein-1 Alpha (MIP1a), CCL3 (gene 6348); experiment: BSK_IMphg_MIP1a: BioMAP Diversity Plus: IMphg Assay for Macrophage Inflammatory Protein-1 Alpha (MIP1a) Biomarker Activity (AID 2284255); settings: primary human endothelial cells with macrophages
Summary of the method: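 Co-culture of human venular endothelial cells and macrophages exposed to compounds for 24 h; MIP-1a measured by ELISA relative to DMSO. Cytotoxicity assessed in parallel cultures by sulforhodamine B total-protein staining at 560 nm.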

CD69, CD69 (gene 969) = experiment: BSK_IMphg_CD69: BioMAP Diversity Plus: IMphg Assay for CD69 Biomarker Activity (AID 2284257); settings: primary human endothelial cells with macrophages
Summary of the method: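 Human venular endothelial cells co-cultured with macrophages; CD69 quantified by ELISA 24 h after compound addition. Activity fitted in the positive direction relative to DMSO baseline; cytotoxicity tracked in parallel cultures via SRB total-protein staining.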

[3] = read-out: Eotaxin 3, CCL26 (gene 10344); experiment: BSK_BF4T_Eotaxin3: BioMAP Diversity Plus: BF4T Assay for Eotaxin 3 Biomarker Activity (AID 2284258); settings: primary human bronchial epithelial cells with fibroblasts
Summary of the method: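 Co-culture of human bronchial epithelial cells and dermal fibroblasts, exposed to chemicals for 24 h versus DMSO. Eotaxin-3 quantified by ELISA; cytotoxicity checked in parallel cultures by sulforhodamine B total-protein staining.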

[4] = read-out: Intercellular Adhesion Molecule 1 (ICAM1), ICAM1 (gene 3383); experiment: BSK_BF4T_ICAM1: BioMAP Diversity Plus: BF4T Assay for Intercellular Adhesion Molecule 1 (ICAM1) Biomarker Activity (AID 2284260); settings: primary human bronchial epithelial cells with fibroblasts
Summary of the method: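 Co-culture of human bronchial epithelial cells and dermal fibroblasts exposed 24 h to chemical; cell-surface ICAM-1 quantified by ELISA. Parallel SRB total-protein staining assessed cytotoxicity; activity fitted relative to DMSO.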

[5] = read-out: Interleukin-8 (IL8), CXCL8 (gene 3576); experiment: BSK_MyoF_IL8: BioMAP Diversity Plus: MyoF Assay for Interleukin-8 (IL8) Biomarker Activity (AID 2284261); settings: primary human lung fibroblasts
Summary of the method: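 In this multiplexed primary-cell system, fibroblasts from human lung are treated with chemicals, and IL-8 is detected by ELISA at 24 h, with DMSO serving as the negative reference.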

CD90, THY1 (gene 7070) = experiment: BSK_BF4T_CD90: BioMAP Diversity Plus: BF4T Assay for CD90 Biomarker Activity (AID 2284262); settings: primary human bronchial epithelial cells with fibroblasts
Summary of the method: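 Co-culture of human bronchial epithelial cells and dermal fibroblasts, 24 h compound exposure. Cell-surface CD90 measured by ELISA relative to DMSO; parallel SRB total-protein staining for cytotoxicity.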

[6] = read-out: Interleukin-8 (IL8), CXCL8 (gene 3576); experiment: BSK_BF4T_IL8: BioMAP Diversity Plus: BF4T Assay for Interleukin-8 (IL8) Biomarker Activity (AID 2284263); settings: primary human bronchial epithelial cells with fibroblasts
Summary of the method: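 Human bronchial epithelial cells with dermal fibroblasts co-culture; IL-8 measured by ELISA 24 hours after dosing, fitted vs DMSO. Cytotoxicity tracked in parallel cultures by SRB total-protein staining.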

[7] = read-out: Interleukin-1 alpha (IL1a), IL1A (gene 3552); experiment: BSK_BF4T_IL1a: BioMAP Diversity Plus: BF4T Assay for Interleukin-1 alpha (IL1a) Biomarker Activity (AID 2284264); settings: primary human bronchial epithelial cells with fibroblasts
Summary of the method: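 Human bronchial epithelial cells co-cultured with dermal fibroblasts, dosed and read at 24 h. Secreted/surface IL-1α quantified by ELISA; gain-of-signal fitted relative to DMSO baseline. Parallel SRB total-protein staining tracked cytotoxicity.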

Decorin, DCN (gene 1634) = experiment: BSK_MyoF_Decorin: BioMAP Diversity Plus: MyoF Assay for Decorin Biomarker Activity (AID 2284265); settings: primary human lung fibroblasts
Summary of the method: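 Lung fibroblast cultures, 24 h chemical exposure. Decorin by ELISA, positive fitting direction, DMSO baseline.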

KRT18 (gene 3875) = experiment: BSK_BF4T_Keratin818: BioMAP Diversity Plus: BF4T Assay for Keratin 818 Biomarker Activity (AID 2284266); settings: primary human bronchial epithelial cells with fibroblasts
Summary of the method: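 Co-culture of human bronchial epithelial cells and dermal fibroblasts, chemical exposure 24 h. Keratin 8/18 measured by ELISA; positive-direction fit vs DMSO. SRB total protein run in parallel cultures for cytotoxicity.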

[8] = read-out: Matrix Metallopeptidase 1 (MMP1), MMP1 (gene 4312); experiment: BSK_MyoF_MMP1: BioMAP Diversity Plus: MyoF Assay for Matrix Metallopeptidase 1 (MMP1) Biomarker Activity (AID 2284268); settings: primary human lung fibroblasts
Summary of the method: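 MMP1 measured by ELISA 24 h after dosing primary human lung fibroblasts; cytotoxicity checked in parallel cultures by sulforhodamine B total-protein staining read at 560 nm.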

[9] = read-out: TIMP metallopeptidase inhibitor 1 (TIMP1), TIMP1 (gene 7076); experiment: BSK_MyoF_TIMP1: BioMAP Diversity Plus: MyoF Assay for TIMP metallopeptidase inhibitor 1 (TIMP1) Biomarker Activity (AID 2284269); settings: primary human lung fibroblasts
Summary of the method: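 Primary human lung fibroblasts, MyoF multiplex system; chemical exposure 24 h; TIMP-1 by ELISA; positive fitting direction vs DMSO control.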

[10] = read-out: Matrix Metallopeptidase 1 (MMP1), MMP1 (gene 4312); experiment: BSK_BF4T_MMP1: BioMAP Diversity Plus: BF4T Assay for Matrix Metallopeptidase 1 (MMP1) Biomarker Activity (AID 2284270); settings: primary human bronchial epithelial cells with fibroblasts
Summary of the method: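 Co-culture of human bronchial epithelial cells and dermal fibroblasts; MMP-1 levels measured by ELISA 24 hours after chemical dosing, relative to DMSO. Cytotoxicity checked in parallel cultures by SRB total-protein staining.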

[11] = read-out: Matrix Metallopeptidase 3 (MMP3), MMP3 (gene 4314); experiment: BSK_BF4T_MMP3: BioMAP Diversity Plus: BF4T Assay for Matrix Metallopeptidase 3 (MMP3) Biomarker Activity (AID 2284271); settings: primary human bronchial epithelial cells with fibroblasts
Summary of the method: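 Co-culture of human bronchial epithelial cells and dermal fibroblasts dosed 24 h; MMP-3 measured by ELISA, positive-direction fit versus DMSO. Cytotoxicity tracked by SRB total-protein staining (560 nm) in parallel cultures.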

[12] = read-out: Tissue plasminogen activator (tPA), PLAT (gene 5327); experiment: BSK_BF4T_tPA: BioMAP Diversity Plus: BF4T Assay for Tissue plasminogen activator (tPA) Biomarker Activity (AID 2284272); settings: primary human bronchial epithelial cells with fibroblasts
Summary of the method: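 tPA level quantified by ELISA at 24 h post-treatment in bronchial epithelial/dermal fibroblast co-cultures, gain of signal scored against DMSO baseline. Parallel cultures stained with 0.1% SRB (560 nm) to flag overt cytotoxicity.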

[13] = read-out: Plasminogen Activator Inhibitor-1 (PAI1), SERPINE1 (gene 5054); experiment: BSK_BF4T_PAI1: BioMAP Diversity Plus: BF4T Assay for Plasminogen Activator Inhibitor-1 (PAI1) Biomarker Activity (AID 2284273); settings: primary human bronchial epithelial cells with fibroblasts
Summary of the method: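 Co-culture of human bronchial epithelial cells and dermal fibroblasts exposed to compound for 24 h. PAI-1 measured by ELISA; activity fitted in positive direction versus DMSO. Parallel SRB staining assessed overt cytotoxicity.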

[14] = read-out: Plasminogen activator inhibitor-1 (PAI1), SERPINE1 (gene 5054); experiment: BSK_MyoF_PAI1: BioMAP Diversity Plus: MyoF Assay for Plasminogen activator inhibitor-1 (PAI1) Biomarker Activity (AID 2284256); settings: primary human lung fibroblasts;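 also: PAI-1 read 24 h after compound addition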
Summary of the method: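 Activity reflects increased PAI-1, determined by ELISA and compared with DMSO, in human lung fibroblasts treated for 24 h.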

[15] = read-out: Monocyte Chemoattractant Protein-1 (MCP1), CCL2 (gene 6347); experiment: BSK_BF4T_MCP1: BioMAP Diversity Plus: BF4T Assay for Monocyte Chemoattractant Protein-1 (MCP1) Biomarker Activity (AID 2284259); settings: primary human bronchial epithelial cells with fibroblasts
Summary of the method: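 Co-culture of bronchial epithelial cells and dermal fibroblasts dosed with chemical; MCP-1 measured by ELISA 24 h later. Activity fitted in positive direction versus DMSO; cytotoxicity checked by SRB staining in parallel cultures.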

[16] = BSK_MyoF_SRB: Viability Assessment in the BioMAP Diversity Plus: MyoF Assay (AID 2284267); settings: primary human lung fibroblasts;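 also: total protein by SRB absorbance in parallel cultures as cytotoxicity measure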
Summary of the method: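 Cytotoxicity in primary human lung fibroblasts is gauged by SRB total-protein staining 24 h after dosing, with DMSO as the negative control.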

Measured: AC50

O=C(O)C(F)(F)C(F)(F)C(F)(F)OC(F)(C(F)(F)F)C(F)(F)F
active: [1] 16.5 µM | [11] 39.5 µM
inactive: [1] | [2] | CD69, CD69 (gene 969) | [3] | [4] | [5] | CD90, THY1 (gene 7070) | [6] | [7] | Decorin, DCN (gene 1634) | KRT18 (gene 3875) | [8] | [9] | [10] | [11] | [12] | [13]

OCC(F)(F)C(F)(F)C(F)(F)C(F)(F)C(F)(F)C(F)(F)CO
not listed: [15] | [16]
inactive: all other assays above

NCC(F)(F)C(F)(F)C(F)(F)C(F)(F)C(F)(F)C(F)(F)F
not listed: [14] | [16]
inactive: all other assays above

FC(F)(F)C(F)(F)C(F)(F)C(F)(F)C(F)(F)C(F)(F)CC[Si](Cl)(Cl)Cl
active: [11] 0.211 µM
inactive: [1] | [2] | CD69, CD69 (gene 969) | [3] | [15] | [4] | [5] | CD90, THY1 (gene 7070) | [6] | [7] | Decorin, DCN (gene 1634) | KRT18 (gene 3875) | [8] | [9] | [10] | [11] | [12] | [13]

O=S(=O)(OCC(F)(F)F)C(F)(F)C(F)(F)C(F)(F)C(F)(F)F
active: [2] 21 µM and 5.95 µM
not listed: [14] | [15]
inactive: all other assays above

CCN=C1C=CC(=C(c2ccc(N(CC)CC)cc2)c2ccc(N(CC)CC)cc2)c2ccccc21
active: [1] 2.34 µM
inactive: [1]
